In PubChem BioAssay (NCI):
This is part of a sample that, as a whole, favours compounds with a hit. Of some 83,000 tested, about 20% had one in any assay.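 Percent growth is the endpoint: 0 to 100 indicates growth inhibition (40 means 60% inhibition), 0 means no net growth, and negative values indicate cell death.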 Activity calls are given as the source filed them. Rule for the calls: active = growth percent below 10; inactive = the rest.

Experiments:
Test in all cases: NCI-60 one-dose screen, 48 h (100 = growth as untreated, 0 = no growth, -100 = all killed)
Conditions in all cases: 10 µM unless noted
[1] = system: DU-145 prostate
[2] = system: K-562 leukemia
[3] = system: MALME-3M melanoma
[4] = system: MDA-MB-231 breast
[5] = system: RXF 393 renal
[6] = system: SF-268 CNS
[7] = system: SF-295 CNS
[8] = system: SF-539 CNS
[9] = system: UACC-257 melanoma
[10] = system: M14 melanoma
[11] = system: HCT-15 colon
[12] = system: HT29 colon
[13] = system: SNB-75 CNS
[14] = system: SNB-19 CNS
[15] = system: U251 CNS
[16] = system: PC-3 prostate
[17] = system: SK-MEL-5 melanoma
[18] = system: UACC-62 melanoma
[19] = system: LOX IMVI melanoma
[20] = system: SK-MEL-28 melanoma

Measured: growth

O=c1c2cc(F)ccc2sc2c(Nc3cccnc3)nc3ccccc3c12
inactive: [1] 107% | [2] 86.4% | [3] 103% | [4] 72.2% | [5] 88.4% | [6] 89.5% | [7] 95.2% | [8] 82.1% | [9] 97.8% | [10] 104% | [11] 87.2% | [12] 110% | [13] 71.9% | [14] 94.1% | [15] 70.2% | [16] 88.9% | [17] 88.9% | [18] 101% | [19] 89.4% | [20] 103%

N#C/C(=C/C=C/c1cccc(Cl)c1)S(=O)c1ccccc1 (stereo not given)
active: [1] -92.6% | [2] 2.14% | [3] -41.5% | [4] -57.6% | [5] -87.6% | [6] -59.2% | [7] -28.9% | [8] -50.3% | [9] -46.8% | [10] -52.6% | [11] -69.4% | [12] -35.9% | [13] -28% | [14] -53% | [15] -89.6% | [16] -55.5% | [17] -70.5% | [18] -74.2% | [19] -85.3% | [20] -61.1%

CN(c1ccccc1)c1ccc2c(c1)OCCC21CC1Nc1cnccc1C(=O)O (stereo not given)
inactive: [1] 88.8% | [2] 41.2% | [3] 67.5% | [4] 72.8% | [5] 76.4% | [6] 60.2% | [7] 44.2% | [8] 52.7% | [9] 77.5% | [10] 81.2% | [11] 27.1% | [12] 75.8% | [13] 67.3% | [14] 66.6% | [15] 43.9% | [16] 52.4% | [17] 48.7% | [18] 62% | [19] 34.3% | [20] 69.1%

CCN(CC)CCCCCCNc1cc(OC)c(Cl)c2cccnc12
active: [9] -1.76% | [18] -30.6%
inactive: [1] 95.4% | [2] 59.6% | [3] 88.4% | [4] 66.8% | [5] 84.6% | [6] 85.3% | [7] 82.3% | [8] 81.9% | [10] 27.2% | [11] 78.4% | [12] 16.2% | [13] 63.5% | [14] 96.4% | [15] 74.4% | [16] 64.9% | [17] 68.7% | [19] 55.7% | [20] 64.6%

CC1CC2Oc3ccc(Cl)cc3C(=O)N2O1 (stereo not given)
inactive: [1] 102% | [2] 107% | [3] 118% | [4] 102% | [5] 119% | [6] 103% | [7] 104% | [8] 102% | [9] 118% | [10] 107% | [11] 99.2% | [12] 105% | [13] 101% | [14] 112% | [15] 108% | [16] 97.1% | [17] 102% | [18] 108% | [19] 98.2% | [20] 118%

O=C(CSc1nnc(-c2ccc(NC(=O)c3cccnc3)cc2)o1)N[C@@H](Cc1ccc(O)cc1)C(=O)O
inactive: [1] 117% | [2] 93.6% | [3] 102% | [4] 97.7% | [5] 109% | [6] 107% | [7] 108% | [8] 102% | [9] 99.7% | [10] 100% | [11] 113% | [12] 106% | [13] 98.9% | [14] 96.7% | [15] 103% | [16] 101% | [17] 100% | [18] 92.8% | [19] 104% | [20] 108%

COc1ccc(-c2nc(SCC(=O)Nc3nc(-c4ccccc4)cs3)[nH]c(=O)c2C#N)cc1
inactive: [1] 118% | [2] 93.5% | [3] 90.1% | [4] 95.1% | [5] 96.6% | [6] 95.9% | [7] 96.3% | [8] 103% | [9] 109% | [10] 89.6% | [11] 109% | [12] 115% | [13] 70.4% | [14] 109% | [15] 103% | [16] 86% | [17] 102% | [18] 92.1% | [19] 92.9% | [20] 104%

Cc1cccc(Cc2cnc(NC(=O)c3ccc4nnsc4c3)s2)c1
inactive: [1] 74% | [2] 39.4% | [3] 95.3% | [4] 111% | [5] 97.5% | [6] 89.9% | [7] 93.7% | [8] 91% | [9] 95.4% | [10] 64.6% | [11] 68.6% | [12] 82.8% | [13] 105% | [14] 96.1% | [15] 88.7% | [16] 66.1% | [17] 97.3% | [18] 35.3% | [19] 34.6% | [20] 103%
